Drawing on PubChem BioAssay, this text covers composite z-score for 36 compounds.

Test system in one assay: not listed separately
Put plainly: small-molecule binders of probe aNOTCH2, primary screen, biochemical, small-molecule microarray, 635/667 nm fluorescence (AID 1121).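 Also: score merges feature fluorescence read at 667 nm with its signal to noise.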 Particulars: higher = more signal.
The compound `O=C1C=C(c2ccccc2)C(=O)c2ccc([C@H]3Oc4ccccc4S(=O)(=O)N4CCC[C@@H]34)cc21` yielded a composite z-score of -0.161.

`Cc1ccc(S[C@]2(C(=O)NCC(F)(F)F)CC(=O)N(C3CCCCC3)[C@@H]2c2ccc(CO)cc2I)cc1` gave a composite z-score of -0.108.

In turn, `COc1ccc(C#Cc2ccc3c(c2)[C@]2(C(=O)N3)[C@H](c3ccc(O)cc3)N3[C@H](c4ccccc4)[C@H](c4ccccc4)OC(=O)[C@H]3[C@@H]2C(=O)O)cc1` had a composite z-score of 0.163.

`COC(=O)[C@@]1(Cc2ccc(OC)cc2)[C@@H]2C(=CC(=O)[C@H]2CC(=O)C(=O)N(C)C)CN1C(=O)c1ccccc1`: the composite z-score was found to be 0.358.

`CCOC(=O)c1ccc(NC(=O)O[C@H]2[C@H](OC(=O)Nc3ccc4c(c3)OCO4)[C@H](OC(=O)Nc3ccc4c(c3)OCO4)[C@@H](OC)O[C@@H]2CO)cc1`: the composite z-score is 0.077.

Turning to `C=CCN1Cc2ccccc2[C@H]2OC(c3ccc(OCCCO)cc3)=N[C@@]2(CC=C)C1=O`, the composite z-score came to 0.007.

The compound `CN(C)CCCNC(=O)[C@@]1(C)c2ccccc2C(=O)N(Cc2ccccc2)[C@H]1c1ccc(CO)cc1` returned a composite z-score of -0.236.

Compound `CCCCCCCCCCC(O)C1C=CC2C(=O)N(C)C(=O)C2N1NC(=O)OC(C)(C)C` (centres undefined) gave a composite z-score of -0.124.

A further assay concerns the target Carbonic anhydrase 2 (Homo sapiens) (UniProt P00918). In words: CAII small-molecule binders, profiling panel, biochemical, small-molecule microarray, Alexa647-labelled CAII (AID 1122). Particulars: CAII-A647 binding fluorescence, higher = more signal.
As for `CN1C(=O)C2C=CC(C(O)C#Cc3ccccc3)N(Nc3ccccc3)C2C1=O` (centres undefined), the composite z-score is 0.663.

As for `CN(C)c1ccc(C(O)C2C=CC3C(=O)N(c4ccccc4)C(=O)C3N2Nc2ccc([N+](=O)[O-])cc2)cc1` (centres undefined), the composite z-score was 0.27.

In the case of `CN(C)C(=O)[C@@]1(Cc2ccccc2CN=[N+]=[N-])N=C(c2ccc(OCCCO)cc2)O[C@H]1c1ccccc1CN=[N+]=[N-]`, the composite z-score stood at 0.703.

Consider `O=C1OCC=C[C@H]2OC34C=CCN(Cn5nnc6ccccc65)C(=O)[C@H]3N(CCCO)C(=O)[C@@H]4[C@@H]12` (some centres undefined), for which the composite z-score was 0.847.

Take `C[N+](C)(C)CCCCCCNC(=O)[C@H]1C[C@H]2C(=O)N[C@@H](Cc3ccccc3)C(=O)N2[C@H]1c1ccc(O)cc1`: the composite z-score amounted to 0.4.

In turn, `COCCOC(=O)N1C(=O)[C@@]2(c3cc(C#CCCO)ccc31)[C@H](C(=O)Nc1nc3ccccc3s1)[C@H]1C(=O)O[C@H](c3ccccc3)[C@H](c3ccccc3)N1[C@@H]2c1ccccc1OCCO` registered a composite z-score of 0.542.

`COc1cc2c(cc1OC)CN(C(=O)[C@@H]1[C@H]3C(=O)O[C@H](c4ccccc4)[C@H](c4ccccc4)N3[C@H](c3ccc(OCCO)cc3)[C@@]13C(=O)Nc1ccc(C#CC4(O)CCCCCC4)cc13)CC2` displayed a composite z-score of 0.543.

Compound `COc1cc(CO)cc(I)c1O[C@H]1C=C(C(=O)NCCO)C[C@@H](NCc2ccc(F)cc2)[C@@H]1O` gave a composite z-score of 0.223.

Take `[N-]=[N+]=NCc1ccccc1C[C@@]1(C(=O)NCc2ccccc2)N=C(c2ccc(OCCCO)cc2)O[C@@H]1c1ccccc1N=[N+]=[N-]`: the composite z-score amounted to 0.301.

For the compound `O=C(CS)NCCCCCNC(=O)[C@@H]1C[C@@H]2C(=O)N3CCC[C@H]3C(=O)N2[C@@H]1c1cccc(OCCO)c1`, the composite z-score was found to be 0.747.

As for `C=C(C)c1cc2c(c(CCCCCC)n1)[Si](C(C)C)(C(C)C)OC2`, the composite z-score was -0.484.

The compound `CCCCC(O)C1C=CC2C(=O)N(c3ccccc3)C(=O)C2N1Nc1ccc(C(C)C)cc1` (centres undefined) registered a composite z-score of 0.712.

Take `COCCOC(=O)N1C(=O)[C@@]2(c3cc(C#CC4=CCCCC4)ccc31)[C@H](c1ccc(OCCO)cc1)N1[C@H](c3ccccc3)[C@H](c3ccccc3)OC(=O)[C@H]1[C@@H]2C(=O)N1CCN(c2ncccn2)CC1`: the composite z-score is 0.425.

On to `C=C(COC)/C(=C/C[C@H](OC(C)=O)c1ccc(OCCO)cc1)c1cc(C(=O)OC)ccc1OC`, for which the composite z-score came out at 0.622.

In turn, `CC1CC/C=C\[C@H]2OC34C=CCN(c5ccc(Cl)cc5)C(=O)[C@H]3N(CCCCCO)C(=O)[C@]4(C)C2C(=O)O1` (some centres undefined) gave a composite z-score of -0.482.

`CN1C(=O)C2C=CC(C(O)c3cccc(O)c3)N(Nc3ccccc3)C2C1=O` (centres undefined) showed a composite z-score of 0.552.

As to `O=C1NC(=O)C2C1C=CC(C(O)c1c(F)cccc1Cl)N2Nc1ccc(Cl)cc1Cl` (centres undefined), the composite z-score came to 0.599.

The compound `COc1ccc([Si](C)(C)[C@@H]2[C@@H](CCO)O[C@]3(C(=O)N(Cc4ccc(N5CCCCC5=O)cc4)c4ccccc43)[C@H]2C)cc1` displayed a composite z-score of 0.304.

Consider `C=CCC(OC(C)=O)[C@@H]1[C@@H](N(Cc2cc3ccccc3o2)C(=O)c2ccc(C)cc2)c2cc(OCCCO)ccc2N1C(=O)Cc1ccc(OC)cc1` (some centres undefined), for which the composite z-score is -0.119.

In turn, `CCOc1cc(C(O)C2C=CC3C(=O)N(C)C(=O)C3N2Nc2ccccc2)ccc1O` (centres undefined) gave a composite z-score of 0.827.

The compound `O=C(CS)NCCCCCCNC(=O)[C@H]1C[C@H]2C(=O)N[C@@H](Cc3ccccc3)C(=O)N2[C@H]1c1ccc(O)cc1` yielded a composite z-score of 0.557.

`CC(c1ccccc1)C(O)C1C=CC2C(=O)N(c3ccccc3)C(=O)C2N1Nc1ccc([N+](=O)[O-])cc1` (centres undefined) showed a composite z-score of 0.526.

Consider `COc1ccccc1CN1C(=O)c2ccccc2[C@@]2(Cc3ccccc3N(CC(F)(F)F)C2=O)[C@@H]1c1ccc(CO)cc1`, for which the composite z-score worked out at 0.757.

`COC(=O)C(CC#Cc1ccc2c(c1)[C@]1(C(=O)N2)[C@H](C(=O)N2CCN(c3ncccn3)CC2)[C@H]2C(=O)O[C@H](c3ccccc3)[C@H](c3ccccc3)N2[C@@H]1c1ccc(OCCO)cc1)C(=O)OC` yielded a composite z-score of 0.259.

On to `[N-]=[N+]=Nc1ccccc1[C@@H]1OC(c2ccc(OCCCO)cc2)=N[C@]1(Cc1ccccc1)C(=O)NCC(O)CO` (some centres undefined), for which the composite z-score came out at 0.765.

`Cc1cc(C)c(C(O)C2C=CC3C(=O)NC(=O)C3N2Nc2ccc(Cl)cc2Cl)c(C)c1` (centres undefined): the composite z-score was 0.575.

On to `COC(=O)c1c2oc(c1C(=O)OC)C(=O)N(Cc1ccccc1)Cc1cn(nn1)C[C@H](Cc1ccccc1)NC(=O)N[C@H](CO)CC2`, for which the composite z-score turned out to be 0.778.

In turn, `C=CCNC(=O)[C@H]1[C@@H]2C(=O)O[C@@H](c3ccccc3)[C@@H](c3ccccc3)N2[C@@H](c2ccc(O)cc2)[C@]12C(=O)N(C(=O)OCCOC)c1ccccc12` returned a composite z-score of 0.385.

As to `O=C1C=C(c2ccccc2)C(=O)c2ccc([C@H]3Oc4ccccc4S(=O)(=O)N4CCC[C@@H]34)cc21`, the composite z-score was -0.48.

On to `Cc1ccc(S[C@]2(C(=O)NCC(F)(F)F)CC(=O)N(C3CCCCC3)[C@@H]2c2ccc(CO)cc2I)cc1`, for which the composite z-score came to 0.369.

Consider `COc1ccc(C#Cc2ccc3c(c2)[C@]2(C(=O)N3)[C@H](c3ccc(O)cc3)N3[C@H](c4ccccc4)[C@H](c4ccccc4)OC(=O)[C@H]3[C@@H]2C(=O)O)cc1`, for which the composite z-score turned out to be 0.614.

Compound `COC(=O)[C@@]1(Cc2ccc(OC)cc2)[C@@H]2C(=CC(=O)[C@H]2CC(=O)C(=O)N(C)C)CN1C(=O)c1ccccc1` registered a composite z-score of 0.777.

`CCOC(=O)c1ccc(NC(=O)O[C@H]2[C@H](OC(=O)Nc3ccc4c(c3)OCO4)[C@H](OC(=O)Nc3ccc4c(c3)OCO4)[C@@H](OC)O[C@@H]2CO)cc1` registered a composite z-score of 0.49.

In turn, `C=CCN1Cc2ccccc2[C@H]2OC(c3ccc(OCCCO)cc3)=N[C@@]2(CC=C)C1=O` had a composite z-score of 0.418.

Turning to `CN(C)CCCNC(=O)[C@@]1(C)c2ccccc2C(=O)N(Cc2ccccc2)[C@H]1c1ccc(CO)cc1`, the composite z-score worked out at 0.704.

Turning to `CCCCCCCCCCC(O)C1C=CC2C(=O)N(C)C(=O)C2N1NC(=O)OC(C)(C)C` (centres undefined), the composite z-score was 0.344.
